# Assay results: article PMC7862700, “An all-to-all approach to the identification of sequence-specific readers for epigenetic DNA modifications on cytosine”
# What was measured:
# Assay in all cases: DAPPL (digital affinity profiling via proximity ligation, sequencing); 10 mM Tris-HCl pH 7.5, 50 mM NaCl, 1 mM DTT, 4% glycerol, room temperature, 30 min; GST-TFs on glutathione beads, 16-mer random dsDNA library, 0.1% formaldehyde crosslink after washing; high values mean tight binding
# [1] = molecular target: T1, FEV (Homo sapiens, UniProt Q99581 1-238); details: protein: recombinant; tags: N-terminal GST; dsDNA, one strand shown
# T1 sequence: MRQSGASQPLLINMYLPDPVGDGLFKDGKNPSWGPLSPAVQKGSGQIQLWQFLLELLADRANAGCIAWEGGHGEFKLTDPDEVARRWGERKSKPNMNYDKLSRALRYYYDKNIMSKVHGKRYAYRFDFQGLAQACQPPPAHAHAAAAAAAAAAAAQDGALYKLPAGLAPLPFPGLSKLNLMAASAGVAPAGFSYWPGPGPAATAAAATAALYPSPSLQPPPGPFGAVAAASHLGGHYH
# In short: (§1)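 In yeast, human transcription factors were expressed with a GST fusion, then pulled down on glutathione beads and given DNA barcodes. Pooled with a tag-only sample, they were exposed to 200 nmole of a 16-mer random double-stranded DNA library (Tris/NaCl/DTT/glycerol buffer, room temperature, 30 min), washed, crosslinked with 0.1% formaldehyde, proximity-ligated using BsaI/T4 ligase for 1 h at 37 °C, PCR-amplified and read on an Illumina NextSeq500. Each hexamer's frequency of reads for a factor, divided by the matching frequency for the tag-only sample, gives the binding signal.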
# [2] = molecular target: ETV5 (Homo sapiens, UniProt P41161 1-510); details: protein: recombinant; tags: N-terminal GST; dsDNA, one strand shown
# In short: as §1
# [3] = molecular target: HSF1 (Homo sapiens, UniProt Q00613 1-529); details: protein: recombinant; tags: N-terminal GST; chain copies: 3; dsDNA, one strand shown
# In short: as §1
# [4] = molecular target: T2, SPIC (Homo sapiens, UniProt Q8N5J4 1-248); details: protein: recombinant; tags: N-terminal GST; dsDNA, one strand shown
# T2 sequence: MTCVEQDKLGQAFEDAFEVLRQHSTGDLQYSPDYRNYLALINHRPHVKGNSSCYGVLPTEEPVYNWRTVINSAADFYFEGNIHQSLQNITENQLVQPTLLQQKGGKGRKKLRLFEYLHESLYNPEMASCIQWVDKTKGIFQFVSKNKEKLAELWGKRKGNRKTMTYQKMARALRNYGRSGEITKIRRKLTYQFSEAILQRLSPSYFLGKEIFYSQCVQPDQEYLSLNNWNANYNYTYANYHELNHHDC
# In short: as §1
# [5] = molecular target: ELF4 (Homo sapiens, UniProt Q99607 1-663); details: protein: recombinant; tags: N-terminal GST; dsDNA, one strand shown
# In short: as §1
# [6] = molecular target: T3, ELK4 (Homo sapiens, UniProt P28324-2 1-405); details: protein: recombinant; tags: N-terminal GST; dsDNA, one strand shown
# T3 sequence: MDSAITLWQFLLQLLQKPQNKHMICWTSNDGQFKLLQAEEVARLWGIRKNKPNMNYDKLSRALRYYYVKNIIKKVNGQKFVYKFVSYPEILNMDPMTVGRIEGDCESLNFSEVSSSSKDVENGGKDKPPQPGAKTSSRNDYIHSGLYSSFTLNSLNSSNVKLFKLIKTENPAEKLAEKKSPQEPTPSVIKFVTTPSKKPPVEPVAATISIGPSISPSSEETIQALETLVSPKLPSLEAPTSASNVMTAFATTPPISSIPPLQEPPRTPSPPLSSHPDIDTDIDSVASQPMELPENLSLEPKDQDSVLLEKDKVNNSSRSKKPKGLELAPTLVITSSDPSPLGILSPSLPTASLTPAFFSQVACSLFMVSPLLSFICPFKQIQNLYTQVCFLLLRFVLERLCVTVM
# In short: as §1
# [7] = molecular target: T4, ETV2 (Homo sapiens, UniProt O00321 1-342); details: protein: recombinant; tags: N-terminal GST; dsDNA, one strand shown
# T4 sequence: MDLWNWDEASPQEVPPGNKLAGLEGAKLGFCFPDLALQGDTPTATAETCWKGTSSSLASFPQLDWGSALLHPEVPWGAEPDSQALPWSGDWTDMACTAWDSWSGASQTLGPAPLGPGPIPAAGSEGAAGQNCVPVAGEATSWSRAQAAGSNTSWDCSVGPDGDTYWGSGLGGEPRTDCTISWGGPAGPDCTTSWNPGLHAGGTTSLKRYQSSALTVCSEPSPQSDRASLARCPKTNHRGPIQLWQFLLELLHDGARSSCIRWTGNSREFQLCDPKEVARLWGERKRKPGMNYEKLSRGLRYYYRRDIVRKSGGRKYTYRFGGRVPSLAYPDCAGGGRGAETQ
# In short: as §1
# [8] = molecular target: T5, ELF3 (Homo sapiens, UniProt P78545 1-371); details: protein: recombinant; tags: N-terminal GST; dsDNA, one strand shown
# T5 sequence: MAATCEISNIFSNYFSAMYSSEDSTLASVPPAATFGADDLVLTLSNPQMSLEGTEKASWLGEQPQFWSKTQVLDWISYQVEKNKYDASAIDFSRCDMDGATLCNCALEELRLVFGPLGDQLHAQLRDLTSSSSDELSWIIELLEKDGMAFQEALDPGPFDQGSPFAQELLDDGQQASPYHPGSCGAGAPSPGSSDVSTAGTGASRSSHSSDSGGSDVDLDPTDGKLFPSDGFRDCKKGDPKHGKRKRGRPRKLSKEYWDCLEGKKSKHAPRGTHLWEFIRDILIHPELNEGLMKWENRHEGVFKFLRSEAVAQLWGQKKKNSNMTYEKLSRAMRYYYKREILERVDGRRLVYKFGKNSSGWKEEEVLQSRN
# In short: as §1
# [9] = molecular target: ETV1 (Homo sapiens, UniProt P50549 1-477); details: protein: recombinant; tags: N-terminal GST; dsDNA, one strand shown
# In short: as §1
# [10] = molecular target: T6, ERF (Homo sapiens, UniProt P50548 1-548); details: protein: recombinant; tags: N-terminal GST; dsDNA, one strand shown
# T6 sequence: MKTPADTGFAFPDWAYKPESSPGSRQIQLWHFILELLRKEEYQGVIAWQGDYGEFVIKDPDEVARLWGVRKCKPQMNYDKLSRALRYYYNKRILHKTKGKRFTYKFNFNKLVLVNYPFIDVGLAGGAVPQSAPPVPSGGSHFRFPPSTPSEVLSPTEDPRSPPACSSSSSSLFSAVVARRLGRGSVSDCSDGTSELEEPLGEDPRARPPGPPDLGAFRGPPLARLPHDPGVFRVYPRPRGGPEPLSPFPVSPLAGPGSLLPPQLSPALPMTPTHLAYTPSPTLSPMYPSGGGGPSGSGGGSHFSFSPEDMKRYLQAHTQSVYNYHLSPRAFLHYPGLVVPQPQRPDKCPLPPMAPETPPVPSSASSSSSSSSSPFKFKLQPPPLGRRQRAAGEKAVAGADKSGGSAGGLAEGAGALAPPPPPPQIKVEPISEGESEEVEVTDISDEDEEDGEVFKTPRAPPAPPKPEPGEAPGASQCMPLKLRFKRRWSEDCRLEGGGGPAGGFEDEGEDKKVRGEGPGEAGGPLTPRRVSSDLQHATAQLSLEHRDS
# In short: as §1
# [11] = molecular target: T7, ETV3L (Homo sapiens, UniProt Q6ZN32 1-361); details: protein: recombinant; tags: N-terminal GST; dsDNA, one strand shown
# T7 sequence: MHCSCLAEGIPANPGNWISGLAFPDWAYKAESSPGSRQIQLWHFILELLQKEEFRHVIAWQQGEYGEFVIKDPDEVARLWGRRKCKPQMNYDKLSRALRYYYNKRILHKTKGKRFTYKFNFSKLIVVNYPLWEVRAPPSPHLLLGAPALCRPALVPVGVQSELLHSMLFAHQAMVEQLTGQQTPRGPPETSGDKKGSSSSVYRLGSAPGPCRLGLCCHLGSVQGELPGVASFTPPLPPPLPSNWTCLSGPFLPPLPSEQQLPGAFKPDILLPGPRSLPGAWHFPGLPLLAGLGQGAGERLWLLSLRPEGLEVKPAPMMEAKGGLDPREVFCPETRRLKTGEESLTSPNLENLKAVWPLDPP
# In short: as §1
# [12] = molecular target: T8, ETS2 (Homo sapiens, UniProt P15036 1-469); details: protein: recombinant; tags: N-terminal GST; dsDNA, one strand shown
# T8 sequence: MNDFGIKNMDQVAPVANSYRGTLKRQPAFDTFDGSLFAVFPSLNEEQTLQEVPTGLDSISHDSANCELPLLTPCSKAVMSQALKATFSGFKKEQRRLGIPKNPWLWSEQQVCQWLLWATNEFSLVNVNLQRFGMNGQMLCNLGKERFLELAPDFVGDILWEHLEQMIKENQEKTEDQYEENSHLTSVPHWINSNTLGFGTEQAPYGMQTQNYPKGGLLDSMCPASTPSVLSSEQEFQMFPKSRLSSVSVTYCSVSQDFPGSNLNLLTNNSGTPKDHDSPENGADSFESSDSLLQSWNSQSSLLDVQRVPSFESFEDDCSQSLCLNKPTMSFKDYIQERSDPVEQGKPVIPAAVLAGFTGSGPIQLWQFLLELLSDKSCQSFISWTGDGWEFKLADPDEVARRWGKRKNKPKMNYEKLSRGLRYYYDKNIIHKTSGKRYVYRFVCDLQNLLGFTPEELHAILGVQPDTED
# In short: as §1
# [13] = molecular target: T9, SPDEF (Homo sapiens, UniProt O95238 1-335); details: protein: recombinant; tags: N-terminal GST; dsDNA, one strand shown
# T9 sequence: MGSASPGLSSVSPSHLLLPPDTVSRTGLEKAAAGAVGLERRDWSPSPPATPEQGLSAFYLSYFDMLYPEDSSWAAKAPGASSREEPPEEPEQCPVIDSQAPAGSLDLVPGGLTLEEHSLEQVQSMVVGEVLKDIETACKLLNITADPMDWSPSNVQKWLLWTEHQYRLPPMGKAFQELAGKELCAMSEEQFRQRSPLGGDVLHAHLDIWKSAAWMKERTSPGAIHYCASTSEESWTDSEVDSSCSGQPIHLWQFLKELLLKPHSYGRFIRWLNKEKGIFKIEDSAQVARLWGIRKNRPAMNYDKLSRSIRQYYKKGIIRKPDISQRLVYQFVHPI
# In short: as §1
# [14] = molecular target: T10, ETV7 (Homo sapiens, UniProt Q9Y603 1-341); details: protein: recombinant; tags: N-terminal GST; dsDNA, one strand shown
# T10 sequence: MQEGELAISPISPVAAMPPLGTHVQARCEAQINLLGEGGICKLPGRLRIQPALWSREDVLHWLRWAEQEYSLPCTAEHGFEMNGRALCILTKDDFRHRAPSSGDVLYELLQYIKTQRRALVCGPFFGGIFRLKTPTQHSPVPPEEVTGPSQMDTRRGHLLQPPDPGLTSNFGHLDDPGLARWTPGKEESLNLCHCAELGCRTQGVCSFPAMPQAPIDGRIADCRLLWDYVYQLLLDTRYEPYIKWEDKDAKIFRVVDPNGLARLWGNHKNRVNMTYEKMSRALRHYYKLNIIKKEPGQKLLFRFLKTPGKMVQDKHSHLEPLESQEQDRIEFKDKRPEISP
# In short: as §1
# [15] = molecular target: T11, ELF5 (Homo sapiens, UniProt Q9UKW6-2 1-255); details: protein: recombinant; tags: N-terminal GST; dsDNA, one strand shown
# T11 sequence: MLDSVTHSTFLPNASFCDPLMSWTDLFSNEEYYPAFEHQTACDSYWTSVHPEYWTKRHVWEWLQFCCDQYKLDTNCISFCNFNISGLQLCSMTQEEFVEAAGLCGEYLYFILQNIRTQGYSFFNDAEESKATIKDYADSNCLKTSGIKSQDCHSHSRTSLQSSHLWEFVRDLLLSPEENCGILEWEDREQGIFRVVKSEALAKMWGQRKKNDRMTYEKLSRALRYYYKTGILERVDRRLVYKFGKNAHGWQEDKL
# In short: as §1
# [16] = molecular target: T12, ETV3 (Homo sapiens, UniProt P41162-2 1-143); details: protein: recombinant; tags: N-terminal GST; dsDNA, one strand shown
# T12 sequence: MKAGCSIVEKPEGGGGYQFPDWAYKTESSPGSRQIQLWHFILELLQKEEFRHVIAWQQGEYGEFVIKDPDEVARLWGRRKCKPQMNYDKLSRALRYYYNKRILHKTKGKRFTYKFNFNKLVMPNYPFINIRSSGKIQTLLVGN
# In short: as §1
# [17] = molecular target: ETV6 (Homo sapiens, UniProt P41212 1-452); details: protein: recombinant; tags: N-terminal GST; dsDNA, one strand shown
# In short: as §1
# HSF1, sequence (Q00613 whole entry): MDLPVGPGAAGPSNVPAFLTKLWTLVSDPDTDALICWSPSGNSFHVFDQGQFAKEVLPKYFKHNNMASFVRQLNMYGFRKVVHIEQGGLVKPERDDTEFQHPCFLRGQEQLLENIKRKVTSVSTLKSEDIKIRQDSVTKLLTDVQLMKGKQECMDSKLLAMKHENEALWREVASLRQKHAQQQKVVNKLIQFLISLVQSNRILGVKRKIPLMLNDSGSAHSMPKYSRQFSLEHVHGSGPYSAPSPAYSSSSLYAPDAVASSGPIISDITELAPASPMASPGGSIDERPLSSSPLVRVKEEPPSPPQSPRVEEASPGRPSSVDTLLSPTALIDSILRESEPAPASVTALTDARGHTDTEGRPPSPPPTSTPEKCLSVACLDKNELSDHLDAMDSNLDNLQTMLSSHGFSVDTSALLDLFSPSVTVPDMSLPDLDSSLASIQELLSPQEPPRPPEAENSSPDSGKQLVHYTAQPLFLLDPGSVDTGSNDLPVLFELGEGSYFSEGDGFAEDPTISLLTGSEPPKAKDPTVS
# ETV6, sequence (P41212 whole entry): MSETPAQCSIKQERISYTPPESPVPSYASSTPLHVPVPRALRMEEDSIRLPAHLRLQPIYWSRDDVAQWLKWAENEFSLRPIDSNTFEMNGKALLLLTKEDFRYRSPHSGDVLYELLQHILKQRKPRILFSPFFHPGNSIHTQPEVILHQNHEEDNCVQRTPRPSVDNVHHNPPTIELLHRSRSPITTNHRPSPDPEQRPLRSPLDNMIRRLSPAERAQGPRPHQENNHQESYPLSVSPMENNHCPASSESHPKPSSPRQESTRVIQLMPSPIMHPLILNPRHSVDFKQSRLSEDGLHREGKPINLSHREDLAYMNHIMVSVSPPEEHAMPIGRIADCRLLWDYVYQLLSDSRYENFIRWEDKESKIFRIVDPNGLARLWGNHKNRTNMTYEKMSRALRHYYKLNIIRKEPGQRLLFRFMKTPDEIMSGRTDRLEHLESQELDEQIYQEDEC
# ETV5, sequence (P41161 whole entry): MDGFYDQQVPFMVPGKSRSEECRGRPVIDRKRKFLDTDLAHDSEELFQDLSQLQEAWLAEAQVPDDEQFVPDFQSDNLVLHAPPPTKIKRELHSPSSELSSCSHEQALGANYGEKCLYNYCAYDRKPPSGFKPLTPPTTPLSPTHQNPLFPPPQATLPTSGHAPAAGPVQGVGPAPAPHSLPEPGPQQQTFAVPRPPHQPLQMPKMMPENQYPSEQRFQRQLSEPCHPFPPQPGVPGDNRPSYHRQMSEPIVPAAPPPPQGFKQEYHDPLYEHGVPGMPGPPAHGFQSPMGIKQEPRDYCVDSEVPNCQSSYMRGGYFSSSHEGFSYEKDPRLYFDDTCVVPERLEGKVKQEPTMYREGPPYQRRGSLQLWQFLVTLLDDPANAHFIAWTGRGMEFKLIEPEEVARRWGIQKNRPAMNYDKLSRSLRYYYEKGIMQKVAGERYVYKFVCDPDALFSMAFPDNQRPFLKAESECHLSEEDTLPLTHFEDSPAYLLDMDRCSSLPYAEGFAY
# ETV1, sequence (P50549 whole entry): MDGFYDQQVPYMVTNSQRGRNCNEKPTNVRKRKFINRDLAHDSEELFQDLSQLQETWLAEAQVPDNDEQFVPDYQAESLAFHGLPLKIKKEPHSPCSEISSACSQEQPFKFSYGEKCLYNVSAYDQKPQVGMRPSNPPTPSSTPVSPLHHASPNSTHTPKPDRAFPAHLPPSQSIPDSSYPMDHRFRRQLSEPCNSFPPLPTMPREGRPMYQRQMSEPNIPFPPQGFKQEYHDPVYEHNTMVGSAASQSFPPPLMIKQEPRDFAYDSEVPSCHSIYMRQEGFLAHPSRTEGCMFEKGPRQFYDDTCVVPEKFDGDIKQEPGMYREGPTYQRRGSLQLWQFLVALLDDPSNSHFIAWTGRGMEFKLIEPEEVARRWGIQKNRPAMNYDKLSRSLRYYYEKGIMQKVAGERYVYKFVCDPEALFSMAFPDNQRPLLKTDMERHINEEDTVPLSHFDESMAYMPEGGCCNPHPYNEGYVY
# ELF4, sequence (Q99607 whole entry): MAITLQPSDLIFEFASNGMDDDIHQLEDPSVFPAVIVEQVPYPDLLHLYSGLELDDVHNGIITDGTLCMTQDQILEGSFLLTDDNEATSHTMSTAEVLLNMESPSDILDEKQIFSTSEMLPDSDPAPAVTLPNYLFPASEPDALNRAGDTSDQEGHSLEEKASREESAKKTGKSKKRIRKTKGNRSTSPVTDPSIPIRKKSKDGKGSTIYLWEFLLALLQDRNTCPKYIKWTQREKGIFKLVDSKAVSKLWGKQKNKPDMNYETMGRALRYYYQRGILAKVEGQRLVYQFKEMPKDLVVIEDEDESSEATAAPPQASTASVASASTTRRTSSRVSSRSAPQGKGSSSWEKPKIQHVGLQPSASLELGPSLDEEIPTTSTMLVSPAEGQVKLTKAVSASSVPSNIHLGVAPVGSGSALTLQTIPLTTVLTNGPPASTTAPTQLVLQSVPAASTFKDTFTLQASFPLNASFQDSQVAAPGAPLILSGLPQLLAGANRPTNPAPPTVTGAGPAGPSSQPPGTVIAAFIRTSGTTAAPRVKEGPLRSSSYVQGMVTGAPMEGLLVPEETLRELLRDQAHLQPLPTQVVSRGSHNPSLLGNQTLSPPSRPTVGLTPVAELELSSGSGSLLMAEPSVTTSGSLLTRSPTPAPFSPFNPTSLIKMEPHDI
Sequence,binding signal [1],binding signal [2],binding signal [3],binding signal [4],binding signal [5],binding signal [6],binding signal [7],binding signal [8],binding signal [9],binding signal [10],binding signal [11],binding signal [12],binding signal [13],binding signal [14],binding signal [15],binding signal [16],binding signal [17]
GAAACA,"1.33 fold enrichment (6-mer frequency, TF over GST control)","1.46 fold enrichment (6-mer frequency, TF over GST control)","1.22 fold enrichment (6-mer frequency, TF over GST control)","1.38 fold enrichment (6-mer frequency, TF over GST control)","1.3 fold enrichment (6-mer frequency, TF over GST control)","1.22 fold enrichment (6-mer frequency, TF over GST control)","1.44 fold enrichment (6-mer frequency, TF over GST control)","1.52 fold enrichment (6-mer frequency, TF over GST control)","1.26 fold enrichment (6-mer frequency, TF over GST control)","1.34 fold enrichment (6-mer frequency, TF over GST control)","1.4 fold enrichment (6-mer frequency, TF over GST control)","1.34 fold enrichment (6-mer frequency, TF over GST control)","1.3 fold enrichment (6-mer frequency, TF over GST control)","1.35 fold enrichment (6-mer frequency, TF over GST control)","1.39 fold enrichment (6-mer frequency, TF over GST control)","1.37 fold enrichment (6-mer frequency, TF over GST control)","1.45 fold enrichment (6-mer frequency, TF over GST control)"
GCCTCA,"1.19 fold enrichment (6-mer frequency, TF over GST control)","1.22 fold enrichment (6-mer frequency, TF over GST control)","1.05 fold enrichment (6-mer frequency, TF over GST control)","1.21 fold enrichment (6-mer frequency, TF over GST control)","1.2 fold enrichment (6-mer frequency, TF over GST control)","1.13 fold enrichment (6-mer frequency, TF over GST control)","1.12 fold enrichment (6-mer frequency, TF over GST control)","1.34 fold enrichment (6-mer frequency, TF over GST control)","1.13 fold enrichment (6-mer frequency, TF over GST control)","1.35 fold enrichment (6-mer frequency, TF over GST control)","1.31 fold enrichment (6-mer frequency, TF over GST control)","1.13 fold enrichment (6-mer frequency, TF over GST control)","1.16 fold enrichment (6-mer frequency, TF over GST control)","1.24 fold enrichment (6-mer frequency, TF over GST control)","1.15 fold enrichment (6-mer frequency, TF over GST control)","1.19 fold enrichment (6-mer frequency, TF over GST control)","1.18 fold enrichment (6-mer frequency, TF over GST control)"
